# Shown are actives, neighbours in structure and some others; about 4.2% of the full set was active somewhere.
# TIM10 inh: inhibits growth of TIM10 yeast strain; S. cerevisiae TIM10 strain growth, BacTiter-Glo luminescence, 24 h; inhibition, % at 10 µM; actives 1.4% (n = 330,000); AID 463195;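 active = inhibition of 40% or more at the single tested concentration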;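 also: wild-type TIM10 isogenic control strain grown at permissive 25 °C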
# V-ATPase pHluor: yeast V-ATPase proton transport regulation by pHLuorin. S. cerevisiae, pHLuorin cytosolic pH fluorescence. response, % at 10 µM. actives 0.37% (n = 350,000); in the data active = response mostly above about 7.3%, no sharp cut-off; inactive = mostly below about 5.4%; also: actives read high
# NLRP3 yeast inh: inhibitors of NALP3 inflammasome in yeast; Yeast reconstituted NLRP3/ASC/caspase-1, beta-gal luminescence, 24 h; inhibition, % at 10 µM; actives 0.39% (n = 330,000);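 active = inhibition of 50% or more; inactive = inhibition below 50%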;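 also: plate controls were induced DMSO wells for no effect and uninduced yeast grown without galactose for full effect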
# tim23-1 inh: inhibits growth of tim23-1 mutant yeast; S. cerevisiae tim23-1 growth, BacTiter-Glo luminescence, 24 h; inhibition, % at 20 µM; actives 1.3% (n = 330,000); AID 463212;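 active = growth inhibition of the mutant yeast at or above 50%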;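 also: temperature-sensitive mutant grown at 25 °C; plate controls were DMSO-treated mutant yeast for no effect and medium wells lacking yeast for full effect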
# NALP1 inh: blocks the NALP1 inflammasome reconstituted in yeast; inhibition, % at 10 µM; AID 2071; actives 0.61% (n = 280,000); S. cerevisiae NALP1/ASC/caspase-1 growth, X-gal OD620, 72 h; in the data active = inhibition mostly above about 24%, no sharp cut-off; inactive = mostly below about 32%
# tim10-1 inh: tim10-1 yeast growth inhibition; S. cerevisiae tim10-1 ts strain growth, BacTiter-Glo, 24 h; inhibition, % at 20 µM; actives 2.2% (n = 330,000); AID 463190;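 active = inhibition of at least 40%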;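 also: mutant grown at 25 °C; 0% = DMSO wells with yeast and 100% = wells holding no yeast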
# tim23-1 confirm: confirmation of tim23-1 mutant yeast growth inhibitors. shares compounds with tim23-1 inh. S. cerevisiae tim23-1 growth, BacTiter-Glo luminescence, 24 h. inhibition, % at 20 µM. actives 83% (n = 4,400);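 active = inhibition above about 39% in either of two replicate wells at 20 µM, limit read from the data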;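 also: temperature-sensitive tim23-1 mutant grown at 25 °C; 0% = DMSO wells with yeast and 100% = medium wells without yeast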
# The depositor's hits bear a star; nt = no result given.
SMILES,TIM10 inh,V-ATPase pHluor,NLRP3 yeast inh,tim23-1 inh,NALP1 inh,tim10-1 inh,tim23-1 confirm
COc1cc(F)cc(-c2ccc3c(c2)c(-c2cccs2)c(-c2cc(OC)cc(OC)c2)n3C)c1,2.3,3.5,-3.5,17.3,nt,19.2,nt
Cc1ccc2nc(-c3cc(-c4ccccc4)no3)cn2c1,30.1,-3.0,9.9,54.9*,nt,3.3,47.2*
C=CCNc1nc(SC)nc2ccsc12,5.4,0.3,0.5,-8.7,28.1,22.4,nt
O=C(Nc1cccc(F)c1)C1CCCN(S(=O)(=O)c2cnc[nH]2)C1 (stereo not drawn),-3.8,2.4,0.1,2.2,4.2,4.4,nt
Cc1c(C)c2ccc(OC3CCCCC3=O)cc2oc1=O (stereo not drawn),-11.6,-2.1,10.8,15.7,1.9,19.4,nt
COc1ccc(-c2cc(-c3ccc(F)cc3)nc(N3CCN(C)CC3)n2)cc1,31.0,7.4,34.1,55.1*,nt,28.5,57.5*
CCn1c(=O)c2cc(C(=O)NCCC(C)C)sc2c2ccccc21,1.9,0.4,17.3,23.9,33.3,25.4,nt
COc1ccc(/C=C2\Oc3cc(OCC(N)=O)ccc3C2=O)cc1OC,7.3,-1.1,-11.4,3.4,-0.3,3.0,nt
CCCN(CC(=O)Nc1cc(Cl)ccc1Cl)C(=O)c1ccccc1SCC(=O)N1CCCC1,9.9,-0.9,3.4,8.0,nt,11.1,nt
COc1ccccc1NC(=O)c1coc(=O)c(Br)c1,12.7,-30.7,9.5,-1.0,nt,-0.5,nt
COC(=O)c1sccc1NC(=O)c1ccc(C)o1,11.9,1.2,45.4,10.5,4.5,25.4,nt
O=C1C=C(c2ccc(O)cc2)C[C@@H](c2ccc(Cl)cc2)C1,-11.8,0.6,11.2,53.0*,nt,-0.1,37.8
CCCCN1C(=O)C(=O)c2cc(Cl)ccc21,25.5,0.3,9.0,58.7*,nt,18.4,55.2*
CC(C)(C)NC(=O)CSc1nnc(C2CC2)n1-c1ccccc1,2.3,-1.8,8.1,16.4,1.2,11.4,nt
COc1ccc(S(N)(=O)=O)cc1C(=O)OCC(=O)N1c2ccccc2NC(=O)C1(C)C,-2.5,1.5,15.6,94.1*,nt,-14.4,12.8
O=C1C=C(c2ccc(C(=O)O)c(Cl)c2)C[C@@H](c2ccc3c(c2)OCO3)C1,-1.0,2.9,8.4,10.4,nt,-1.5,nt
Cc1ccc(NS(=O)(=O)c2ccc3c(c2)NC(=O)CCS3)c(C)c1,-5.5,3.6,8.6,3.4,-5.6,18.6,nt
CCOC(=O)C1=CN(Cc2cccc(F)c2)S(=O)(=O)NC1c1ccc(Br)cc1F (stereo not drawn),19.3,0.5,nt,56.0*,nt,29.1,46.2*
CCCCNC(=S)N/N=C/C1=CCC2CC1C2(C)C (stereo not drawn),36.6,-1.1,23.0,52.6*,14.9,30.9,25.4
O=C(OCc1cccc(F)c1)c1cc2ccccc2cc1O,15.1,-1.0,0.3,94.1*,12.4,7.1,28.0
COc1ccc(C(=O)NCC(C)C)c(OC)c1,4.6,-4.7,15.4,72.4*,16.4,-2.5,6.7
COc1ccc(CC(=O)Nc2ccc(-c3noc(-c4ccc(Cl)cc4)n3)cc2)cc1,-4.6,-4.3,8.7,0.8,-87.2,7.7,nt
OC1CCC(Nc2ncnc3sccc23)CC1 (stereo not drawn),2.6,4.9,25.2,-11.2,8.9,7.2,nt
NC(=S)NN=C1c2ccccc2-c2ccccc21,39.8,-1.4,26.1,57.2*,-6.7,35.9,46.0*
COc1ccccc1C1CC(=O)Oc2cc(C)c(Br)c(C)c21 (stereo not drawn),12.9,1.5,nt,60.3*,nt,32.5,42.0*
SMILES,TIM10 inh,V-ATPase pHluor,NLRP3 yeast inh,tim23-1 inh,NALP1 inh,tim10-1 inh,tim23-1 confirm
S=c1[nH]nc(C2CCCCC2)n1/N=C/c1ccc(Cl)cc1,39.7,-0.2,17.7,63.2*,4.4,35.3,30.0
CCOc1ccc2nc(NC(=O)c3ccco3)sc2c1,39.9,2.9,24.0,55.2*,17.8,20.6,57.1*
Cn1c(SCC2CCCO2)nnc1-c1cccc([N+](=O)[O-])c1 (stereo not drawn),-12.5,-5.7,1.0,-2.4,4.1,-9.1,nt
CCCCCC(=O)N1C[C@H](O)[C@@H](n2cc(COC(=O)c3ccccc3)nn2)C[C@@H]1c1ccc(Cl)cc1,nt,-1.6,nt,nt,nt,nt,nt
CC(C)C1Cc2c(sc3ncnc(NN)c23)CO1 (stereo not drawn),7.3,1.5,11.4,51.5*,7.7,29.8,27.2
CSC1=NCCN1C(=O)Cc1ccc(F)cc1,-1.7,0.5,5.5,-13.4,1.3,-8.2,nt
Nc1nccnc1C(=O)OCC(=O)C12CC3CC(CC(C3)C1)C2,2.1,4.0,5.1,4.1,nt,-4.4,nt
Cc1cc(NC(=O)CN2CCc3ccccc3C2)nc2c1c(=O)oc1ccccc12,30.0,0.7,2.9,53.1*,8.0,24.5,62.4*
CN(Cc1ccco1)c1ncnc2ccc(-c3ccc4c(c3)OCO4)cc12,7.1,-3.7,15.6,51.5*,nt,22.3,41.9*
O=C(CSc1ccccc1)Nc1ccc2c(c1)OCCO2,-8.6,-0.6,14.4,24.3,0.1,-9.9,nt
CCc1ccc2nc(SCC(=O)Nc3nnc(C)s3)c(C)cc2c1,-13.2,2.5,7.7,58.0*,0.1,7.9,12.8
Fc1c(F)c(-n2nnc3ccccc32)c(F)c(F)c1Cl,-28.2,-2.1,-26.7,15.8,-14.0,9.1,nt
O=C1ON=C(c2ccccc2)/C1=C/c1ccccc1,14.2,1.1,14.4,50.6*,3.5,20.0,39.0*
CC(C)(C)c1ccc(-c2nc(C=O)c3ccccn23)cc1,38.1,-1.3,12.8,52.4*,-14.2,33.4,49.5*
Cc1ccc2occ(/C=N/NC(=O)c3ccccc3O)c(=O)c2c1,12.5,2.1,6.8,53.4*,8.6,21.7,51.2*
C/C=C/C(=O)N1CC2(CC(c3cccc(NC(=O)COc4ccc(Cl)cc4)c3)=NO2)C[C@@H]1C(N)=O (stereo partly drawn),0.3,0.9,10.9,10.7,nt,-8.2,nt
O=C(COC(=O)c1ccc2ncsc2c1)Nc1cc(Cl)ccc1F,9.7,-7.7,24.7,55.5*,nt,30.3,41.1*
O=C(CC12CC3CC(CC(C3)C1)C2)N/N=C/c1ccc([N+](=O)[O-])o1,35.8,1.2,15.6,57.4*,42.1,38.0,37.3
CCOC(=O)NNc1ccc2nonc2c1[N+](=O)[O-],31.3,12.2,-16.8,55.7*,10.3,19.9,69.2*
Oc1ccc2ccccc2c1C=Nc1ccccc1-c1nc2ccccc2[nH]1,14.9,-1.6,5.5,51.8*,-7.3,39.3,46.5*
CCCc1cc(=O)oc2cc(C)cc(OC(C)C(=O)NCC(O)c3ccccc3)c12 (stereo not drawn),8.3,-1.4,3.4,17.2,23.6,21.2,nt
CCOC(=O)C1CCN(C(=O)Cn2nc(CC)n3cccc3c2=O)CC1,-11.8,0.1,16.2,-12.7,1.8,6.0,nt
